“And” between values parts separate entries of the source, which are not always exact repeats. Equal values may be shown once. About 2,000 (36%) of roughly 5,500 compounds were called active. Not shown: some 18% with an inconclusive outcome. Rule as the data show it: active = normalized growth mostly below about 0.91 (no sharp cut-off); inconclusive = no clear call, values can overlap the other calls; inactive = mostly above about 0.92. Some of the results follow.
Experiment: chemical genetic growth profiling, strain panel (AID 1159580);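 also: tested at 20 µM; growth read once vehicle control cultures reached saturation at 30 °C; 1 = growth at the plate median or of vehicle wells; lower values mean less growth of the strain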
Conditions: S. cerevisiae deletion strains, growth OD
[1] = locus YAL013W, strain DEP1, stronger effect = lower value

Measured: normalized growth

OC[C@H]1O[C@@H](n2cnc3c(NC4CCCC4)ncnc32)C(O)[C@H]1O (stereo partly specified)
inactive: [1] 0.994 | locus YAL040C, strain CLN3, stronger effect = lower value 0.989 | locus YER002W, strain NOP16, stronger effect = lower value 1.03 | locus YJR075W, strain HOC1, stronger effect = lower value 1.01 | locus YMR263W, strain SAP30, stronger effect = lower value 1.03 | locus YNL128W, strain TEP1, stronger effect = lower value 1 | locus YNL175C, strain NOP13, stronger effect = lower value 1.03 | locus YNL197C, strain WHI3, stronger effect = lower value 1.04 | locus YNL224C, strain SQS1, stronger effect = lower value 1 | locus YOR083W, strain WHI5 (second series), stronger effect = lower value 1.03 | locus YPL055C, strain LGE1, stronger effect = lower value 1.01

C[C@@H]1CC[C@@]23CCC4(C)[C@@](C=CC5[C@@]6(C)CCC(=O)C(C)(C)C6CC[C@]54C)(OC2=O)C3[C@H]1C (stereo partly specified)
active: locus YHR094C, strain hxt1, stronger effect = lower value 1.11 [resistant] | locus YLR371W, strain rom2, stronger effect = lower value 1.1 [resistant]
inactive: [1] 1.03 | locus YAL021C, strain ccr4, stronger effect = lower value 0.998 | locus YAL026C, strain drs2, stronger effect = lower value 1.01 | locus YAL030W, strain snc1, stronger effect = lower value 0.998 | locus YBL061C, strain skt5, stronger effect = lower value 0.994 | locus YBR009C, strain hhf1, stronger effect = lower value 1.02 | locus YBR021W, strain FUR4, stronger effect = lower value 1.01 | locus YBR023C, strain chs3, stronger effect = lower value 1 | locus YBR171W, strain sec66, stronger effect = lower value 0.99 | locus YBR229C, strain ROT2, stronger effect = lower value 1.02 | locus YBR231C, strain swc5, stronger effect = lower value 1.01 | locus YBR279W, strain paf1, stronger effect = lower value 0.99 | locus YCL011C, strain gbp2, stronger effect = lower value 1.02 | locus YCL016C, strain dcc1, stronger effect = lower value 0.981 | locus YCL029C, strain bik1, stronger effect = lower value 1.03 | locus YCL061C, strain MRC1, stronger effect = lower value 1.01 | locus YCL069W, strain vba3, stronger effect = lower value 0.997 | locus YCR088W, strain abp1, stronger effect = lower value 0.992 | locus YDL005C, strain med2, stronger effect = lower value 1 | locus YDL035C, strain GPR1, stronger effect = lower value 1.02 | locus YDL040C, strain nat1, stronger effect = lower value 0.997 | locus YDL074C, strain BRE1, stronger effect = lower value 1.01 | locus YDL101C, strain DUN1, stronger effect = lower value 1.03 | locus YDL185W, strain tfp1, stronger effect = lower value 0.989 | locus YDL192W, strain arf1, stronger effect = lower value 1.01 | locus YDR001C, strain nth1, stronger effect = lower value 0.987 | locus YDR069C, strain doa4, stronger effect = lower value 1 | locus YDR101C, strain arx1, stronger effect = lower value 1.01 | locus YDR137W, strain rgp1, stronger effect = lower value 1.04 | locus YDR150W, strain NUM1, stronger effect = lower value 1.02 | locus YDR159W, strain sac3, stronger effect = lower value 1 | locus YDR162C, strain NBP2, stronger effect = lower value 1.04 | locus YDR195W, strain ref2 0.957 | locus YDR297W, strain sur2, stronger effect = lower value 1.02 | locus YDR318W, strain mcm21, stronger effect = lower value 1.04 | locus YDR334W, strain swr1, stronger effect = lower value 0.998 | locus YDR335W, strain msn5, stronger effect = lower value 1 | locus YDR388W, stronger effect = lower value 1 | locus YDR392W, strain spt3, stronger effect = lower value 1.01 | locus YDR502C, strain sam2, stronger effect = lower value 1.02 | locus YEL003W, strain gim4, stronger effect = lower value 1.01 | locus YEL037C, strain rad23, stronger effect = lower value 1.01 | locus YEL061C, strain CIN8 (second series), stronger effect = lower value 0.99 | locus YEL061C, strain CIN8, stronger effect = lower value 1.02 | locus YER015W, strain faa2, stronger effect = lower value 1.01 | locus YER016W, strain bim1, stronger effect = lower value 0.993 | locus YER110C, stronger effect = lower value 1.01 | locus YER111C, strain swi4, stronger effect = lower value 0.995 | locus YER155C, strain BEM2 (second series), stronger effect = lower value 1.01 | locus YER155C, strain BEM2, stronger effect = lower value 1.02 | locus YER167W, strain BCK2, stronger effect = lower value 1.01 | locus YFR010W, strain ubp6, stronger effect = lower value 1.02 | locus YGL078C, strain dbp3, stronger effect = lower value 1.01 | locus YGL086W, strain mad1, stronger effect = lower value 1 | locus YGL167C, strain pmr1, stronger effect = lower value 0.994 | locus YGL173C, strain kem1, stronger effect = lower value 1.01 | locus YGL227W, strain vid30, stronger effect = lower value 0.983 | locus YGL240W, strain doc1, stronger effect = lower value 1.03 | locus YGL248W, strain PDE1, stronger effect = lower value 1.02 | locus YGL253W, strain hxk2, stronger effect = lower value 1 | locus YGR135W, strain pre9, stronger effect = lower value 1 | locus YGR229C, strain SMI1, stronger effect = lower value 1.02 | locus YGR252W, strain gcn5, stronger effect = lower value 1.02 | locus YHR013C, strain ard1, stronger effect = lower value 0.986 | locus YHR027C, strain rpn1, stronger effect = lower value 1.01 | locus YHR030C, strain SLT2, stronger effect = lower value 1.02 and 0.996 | locus YHR079C, strain IRE1 (second series), stronger effect = lower value 1.02 | locus YHR079C, strain IRE1, stronger effect = lower value 1.01 | locus YHR129C, strain ARP1, stronger effect = lower value 1.02 | locus YHR142W, strain chs7, stronger effect = lower value 0.97 | locus YHR200W, strain rpn10, stronger effect = lower value 1.02 | locus YIL066C, strain RNR3, stronger effect = lower value 1.03 | locus YIL073C, strain SPO22, stronger effect = lower value 1 | locus YIL125W, strain kgd1, stronger effect = lower value 0.992 | locus YIR030C, strain dcg1, stronger effect = lower value 1.04 | locus YJL092W, strain hpr5, stronger effect = lower value 0.989 | locus YJL095W, strain BCK1 (second series), stronger effect = lower value 1 | locus YJL095W, strain BCK1, stronger effect = lower value 1.04 and 0.991 | locus YJL115W, strain asf1, stronger effect = lower value 0.993 | locus YJL129C, strain trk1, stronger effect = lower value 0.98 | locus YJL134W, strain LCB3, stronger effect = lower value 1.01 | locus YJL154C, strain vps35, stronger effect = lower value 0.981 | locus YJL164C, strain tpk1, stronger effect = lower value 1.01 | locus YJL166W, strain qcr8, stronger effect = lower value 1.01 | locus YJL168C, strain set2, stronger effect = lower value 1.01 | locus YJL187C, strain SWE1 (second series), stronger effect = lower value 1.03 | locus YJL187C, strain SWE1, stronger effect = lower value 0.993 | locus YJR043C, strain POL32, stronger effect = lower value 1.02 | locus YJR066W, strain TOR1, stronger effect = lower value 0.953 | locus YKL009W, strain mrt4, stronger effect = lower value 1.01 | locus YKL068W, stronger effect = lower value 1.02 | locus YKL085W, strain MDH1 (second series), stronger effect = lower value 1 | locus YKL085W, strain MDH1, stronger effect = lower value 1 | locus YKL160W, strain elf1, stronger effect = lower value 0.999 | locus YKR001C, strain vps1, stronger effect = lower value 0.977 | locus YKR026C, strain gcn3, stronger effect = lower value 1 | locus YKR091W, strain srl3, stronger effect = lower value 0.994 | locus YLL001W, strain dnm1, stronger effect = lower value 0.982 | locus YLL026W, stronger effect = lower value 1 | locus YLL041C, strain sdh2, stronger effect = lower value 1 | locus YLR027C, strain aat2, stronger effect = lower value 1.02 | locus YLR039C, strain RIC1, stronger effect = lower value 1.05 | locus YLR058C, strain SHM2, stronger effect = lower value 1.02 | locus YLR102C, strain apc9, stronger effect = lower value 1.01 | locus YLR113W, strain HOG1, stronger effect = lower value 1 | locus YLR221C, strain rsa3, stronger effect = lower value 0.988 | locus YLR258W, strain gsy2, stronger effect = lower value 1.01 | locus YLR262C, strain YPT6 (second series), stronger effect = lower value 1.02 | locus YLR262C, strain YPT6, stronger effect = lower value 1.07 | locus YLR268W, strain sec22, stronger effect = lower value 0.995 | locus YLR320W, strain mms22, stronger effect = lower value 1 | locus YLR330W, strain CHS5, stronger effect = lower value 1.02 | locus YLR342W, strain FKS1 (second series), stronger effect = lower value 1.01 | locus YLR342W, strain FKS1, stronger effect = lower value 1.01 | locus YLR357W, strain rsc2, stronger effect = lower value 0.991 | locus YLR370C, strain arc18, stronger effect = lower value 0.996 | locus YLR384C, strain iki3, stronger effect = lower value 0.989 | locus YLR418C, strain cdc73, stronger effect = lower value 1.01 | locus YML016C, strain PPZ1, stronger effect = lower value 1.02 | locus YML032C, strain rad52, stronger effect = lower value 1.04 | locus YML120C, strain ndi1, stronger effect = lower value 0.994 | locus YML124C, strain tub3, stronger effect = lower value 1.02 | locus YMR058W, strain fet3, stronger effect = lower value 1.01 | locus YMR078C, strain ctf18, stronger effect = lower value 1.09 | locus YMR125W, strain sto1, stronger effect = lower value 0.978 | locus YMR129W, stronger effect = lower value 0.99 | locus YMR205C, strain PFK2, stronger effect = lower value 0.983 | locus YMR223W, strain ubp8, stronger effect = lower value 1.04 | locus YMR231W, strain pep5, stronger effect = lower value 0.993 | locus YMR307W, strain GAS1, stronger effect = lower value 1.06 | locus YNL067W, strain RPL9B, stronger effect = lower value 1.02 | locus YNL071W, strain lat1, stronger effect = lower value 1.01 | locus YNL153C, strain GIM3, stronger effect = lower value 1.03 | locus YNL183C, strain NPR1, stronger effect = lower value 0.964 | locus YNL209W, strain ssb2, stronger effect = lower value 0.988 | locus YNL233W, strain BNI4, stronger effect = lower value 1.03 | locus YNL248C, strain rpa49, stronger effect = lower value 1.02 | locus YNL250W, strain rad50, stronger effect = lower value 1 | locus YNL271C, strain bni1, stronger effect = lower value 1.01 | locus YNL298W, strain CLA4, stronger effect = lower value 1.01 | locus YNL307C, strain MCK1, stronger effect = lower value 1.02 | locus YNL322C, strain KRE1 (second series), stronger effect = lower value 1 | locus YNL322C, strain KRE1, stronger effect = lower value 1.01 | locus YNR049C, strain mso1, stronger effect = lower value 0.994 | locus YNR052C, strain pop2, stronger effect = lower value 1.02 | locus YOL006C, strain TOP1, stronger effect = lower value 1 | locus YOL012C, strain htz1 1.03 | locus YOL147C, strain pex11, stronger effect = lower value 1.01 | locus YOR001W, strain rrp6, stronger effect = lower value 1.02 | locus YOR061W, strain CKA2, stronger effect = lower value 1.01 | locus YOR069W, strain VPS5, stronger effect = lower value 1.01 | locus YOR070C, strain gyp1, stronger effect = lower value 0.995 | locus YOR080W, strain dia2, stronger effect = lower value 0.996 | locus YOR083W, strain WHI5, stronger effect = lower value 1.01 | locus YOR106W, strain vam3, stronger effect = lower value 1 | locus YOR136W, strain idh2, stronger effect = lower value 1.01 | locus YOR144C, strain elg1, stronger effect = lower value 1.02 | locus YOR184W, strain ser1, stronger effect = lower value 1.01 | locus YOR231W, strain MKK1, stronger effect = lower value 1.01 | locus YOR265W, strain rbl2, stronger effect = lower value 1.01 | locus YOR270C, strain vph1, stronger effect = lower value 1.03 | locus YOR290C, strain snf2, stronger effect = lower value 0.97 | locus YOR316C, strain cot1, stronger effect = lower value 1.03 | locus YPL051W, strain arl3, stronger effect = lower value 1.04 | locus YPL078C, strain atp4, stronger effect = lower value 1.01 | locus YPL106C, strain sse1, stronger effect = lower value 1.01 | locus YPL240C, strain hsp82, stronger effect = lower value 0.996 | locus YPL256C, strain CLN2, stronger effect = lower value 0.987 | locus YPR119W, strain clb2, stronger effect = lower value 1.02 | locus YPR141C, strain kar3, stronger effect = lower value 1.04 | locus YPR163C, strain tif3, stronger effect = lower value 1.01 | locus YPR167C, strain met16, stronger effect = lower value 1.01 | strain wtn01, stronger effect = lower value 0.995
